± gives the standard deviation.
Legend:
[1] = system: MILI (PIWIL2) piRISC loaded with piRNA #1 (26 nt); test: pre-steady-state target cleavage rate (min^-1); guide: piRNA #1 5'p-UGAGGUAGUAGGUUGUAUAGUAUCCA; higher = faster piRNA-guided slicing of the target; conditions: auxiliary factor: 500 nM mouse GTSF1;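 further: 1 nM active piRISC with 0.1 nM target library at 33 °C single turnover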
Outline: (§1)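 Cleave-'n-Seq measured uncleaved targets by sequencing after a transcribed, DNA-blocked target RNA library […] was mixed with 1 nM active affinity-purified piRISC holding one synthetic guide, with or without 500 nM GTSF1 partner protein, at 33 °C in HEPES–potassium acetate buffer for 0–8 or 0–960 min. Counts were normalised to depth and to weakly complementary targets, three trials were pooled, and k3 was capped at 0.0001 min^-1. A burst-and-steady-state fit gave the pre-steady-state cleavage rate.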

[2] = system: EfPiwi piRISC loaded with piRNA #1 (26 nt); test: pre-steady-state target cleavage rate (min^-1); auxiliary factor: 500 nM Ephydatia muelleri Gtsf1; guide: piRNA #1 5'p-UGAGGUAGUAGGUUGUAUAGUAUCCA; MIWI and MILI are mouse PIWI proteins and EfPiwi is from a freshwater sponge; tags in brackets are library labels; higher = faster piRNA-guided slicing of the target
Outline: as §1

GGAGACGCAUACUAUACAACCUACUACCUCA
pre-steady-state target cleavage rate [1]: 0.268 ± 0.024 | pre-steady-state target cleavage rate [2]: 0.0478 ± 0.018

GGAGUGGAUACUAUUCAACCUACUACCUGA
pre-steady-state target cleavage rate [1]: 0.0817 ± 0.011 | pre-steady-state target cleavage rate [2]: 0.00324 ± 0.0019

GGAGACGAUACUAUACAAGCUACUAGCUCA
pre-steady-state target cleavage rate [1]: 0.0998 ± 0.024 | pre-steady-state target cleavage rate [2]: 0.00375 ± 0.0019

GGAGUGGAAACUAUACAAGCUACUACCUCA
pre-steady-state target cleavage rate [1]: 0.257 ± 0.021 | pre-steady-state target cleavage rate [2]: 0.00579 ± 0.0027

GGAGUGGAUACUAUUCAACCUAGUACCUCA
pre-steady-state target cleavage rate [1]: 0.0485 ± 0.0085 | pre-steady-state target cleavage rate [2]: 0.00286 ± 0.0013

GGAGACGAUACUAUACAAACCUACUACCUCA
pre-steady-state target cleavage rate [1]: 0.00373 ± 0.0026 | pre-steady-state target cleavage rate [2]: 0.00846 ± 0.0032

GGAGACGAUACUAUACCACCUACUACCUCA
pre-steady-state target cleavage rate [1]: 0.168 ± 0.015 | pre-steady-state target cleavage rate [2]: 0.0106 ± 0.0037

GGAGACCUAUCUAUACAACCUACUACCUCA [g2:g20:cont:t1A]
pre-steady-state target cleavage rate [1]: 0.11 ± 0.018 | pre-steady-state target cleavage rate [2]: 0.0119 ± 0.0046

GGAGACCUAUCUAUACAACCUACUACGUCA
pre-steady-state target cleavage rate [1]: 0.0507 ± 0.008 | pre-steady-state target cleavage rate [2]: 0.00352 ± 0.0031

GGAGUGGAUACUAUACUACCUACUACGUCA
pre-steady-state target cleavage rate [1]: 0.0586 ± 0.0078 | pre-steady-state target cleavage rate [2]: 0.00245 ± 0.0017

GGAGUGGAUAGUAUACAACCUACUACGUCA
pre-steady-state target cleavage rate [1]: 0.0386 ± 0.0083 | pre-steady-state target cleavage rate [2]: 0.00277 ± 0.0018

GGAGUGGAUAGUAUACAACCUAGUACCUCA
pre-steady-state target cleavage rate [1]: 0.0556 ± 0.0099 | pre-steady-state target cleavage rate [2]: 0.00264 ± 0.0018

GGAGACGAUACUAAACAUCCUACUACCUCA
pre-steady-state target cleavage rate [1]: 0.267 ± 0.021 | pre-steady-state target cleavage rate [2]: 0.00359 ± 0.0026

GGAGAGGAUACUAUACAACCUACUACCUACA
pre-steady-state target cleavage rate [1]: 0.133 ± 0.016 | pre-steady-state target cleavage rate [2]: 0.00995 ± 0.0044

GGAGACCUAUGAAUACAACCUACUACCUCG [g2:g18:cont:t1G]
pre-steady-state target cleavage rate [1]: 0.0085 ± 0.002 | pre-steady-state target cleavage rate [2]: 0.00485 ± 0.004

GGAGUGGAUACAAUACAACCUACUACCUGA
pre-steady-state target cleavage rate [1]: 0.0731 ± 0.011 | pre-steady-state target cleavage rate [2]: 0.00396 ± 0.0018

GGAGACGUUACUAUACAACCUACUAGCUCA
pre-steady-state target cleavage rate [1]: 0.0954 ± 0.016 | pre-steady-state target cleavage rate [2]: 0.0029 ± 0.0017

GGAGAGGAUACUAUUCAACCUACAACCUCA
pre-steady-state target cleavage rate [1]: 0.0909 ± 0.01 | pre-steady-state target cleavage rate [2]: 0.00238 ± 0.0017

GGAGACCUAUGUAGUACAACCUACUACCUCA
pre-steady-state target cleavage rate [1]: 0.00758 ± 0.0032 | pre-steady-state target cleavage rate [2]: 0.00368 ± 0.0031
